# The panel holds about 83,000 compounds, 20% with a hit somewhere; the sample as a whole holds those more often.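 Each cell line was grown in a 96-well plate and treated with one concentration of compound for 48 hours. Values below 10 were considered active.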 Unmarked numbers belong to inactive results. The source made the active and inactive calls.
# Tests used:
# Assay in all cases: NCI-60 one-dose screen, 48 h (100 = growth as untreated, 0 = no growth, -100 = all killed)
# Conditions in all cases: 10 µM
# DU-145 prostate = tested on: DU-145 prostate
# K-562 leukemia = tested on: K-562 leukemia
# MALME-3M melanoma = tested on: MALME-3M melanoma
# MDA-MB-231 breast = tested on: MDA-MB-231 breast
# RXF 393 renal = tested on: RXF 393 renal
# SF-268 CNS = tested on: SF-268 CNS
# SF-295 CNS = tested on: SF-295 CNS
# SF-539 CNS = tested on: SF-539 CNS
# UACC-257 melanoma = tested on: UACC-257 melanoma
# M14 melanoma = tested on: M14 melanoma
# HCT-15 colon = tested on: HCT-15 colon
# HT29 colon = tested on: HT29 colon
# SNB-75 CNS = tested on: SNB-75 CNS
# SNB-19 CNS = tested on: SNB-19 CNS
# U251 CNS = tested on: U251 CNS
# PC-3 prostate = tested on: PC-3 prostate
# SK-MEL-5 melanoma = tested on: SK-MEL-5 melanoma
# UACC-62 melanoma = tested on: UACC-62 melanoma
# LOX IMVI melanoma = tested on: LOX IMVI melanoma
# SK-MEL-28 melanoma = tested on: SK-MEL-28 melanoma
Compound,growth (DU-145 prostate) [%],growth (K-562 leukemia),growth (MALME-3M melanoma) [%],growth (MDA-MB-231 breast) [%],growth (RXF 393 renal) [%],growth (SF-268 CNS) [%],growth (SF-295 CNS),growth (SF-539 CNS) [%],growth (UACC-257 melanoma) [%],growth (M14 melanoma),growth (HCT-15 colon),growth (HT29 colon),growth (SNB-75 CNS) [%],growth (SNB-19 CNS) [%],growth (U251 CNS) [%],growth (PC-3 prostate),growth (SK-MEL-5 melanoma),growth (UACC-62 melanoma),growth (LOX IMVI melanoma),growth (SK-MEL-28 melanoma) [%]
CC(C)(C)OC(=O)N1CCc2c(sc3ncnc(N/N=C/c4ccccc4Br)c23)C1,91.9,15.9%,90.4,81.3,81.8,87.8,89.5%,80.6,82.6,83.3%,25.5%,77.2%,74.5,93.1,74.9,48.1%,66.6%,60.1%,55.5%,81.9
CCCc1cn(CC(=O)Nc2nc3ccccc3s2)nn1,117,106%,101,98.9,114,98.8,104%,99.5,106,102%,108%,104%,101,102,97.8,96.3%,99.5%,98.1%,96.6%,103
CCOC(=O)c1cc(C(=O)c2ccc(Cl)cc2)n2ccc(-c3cc[n+](CC(=O)c4ccc(OC)cc4)cc3)cc12,30.3,-52.9% (active),99.6,70.9,73.6,78.5,106%,89.5,101,56.8%,75.5%,-9.81% (active),93.2,77,13.2,51.5%,98.3%,107%,12.9%,99.6
O=C(Nc1ccc(NS(=O)(=O)c2ccc(F)cc2)cc1)C12CC3CC(CC(C3)C1)C2,103,74.7%,87.1,96.2,105,97.4,91.2%,106,91.6,96.6%,86.8%,89.6%,90,93.7,91.3,78.8%,93.9%,92.4%,92.2%,99.9
Cc1ccc(NCCN(C)CC(C)O)c2c(=O)c3ccccc3sc12 (stereo not given),47.4,0.188% (active),34.6,36.9,24.8,56.6,53.3%,53.2,45.9,-49% (active),32.7%,7.09% (active),57,54.5,31.9,41%,58.1%,-2.71% (active),12.6%,57
C=CCn1c(SCC(=O)Nc2ccc(C(=O)/C=C/c3ccc(Cl)cc3)cc2)nnc1-c1cc(-c2ccccc2)nc2ccccc12,95.6,27.6%,87.1,58.3,63.9,76,102%,69.8,93.4,76.3%,8.31% (active),40.9%,59.8,66.9,48.1,70.4%,87.1%,59.9%,-82.4% (active),99.7
COc1cc2cc(Oc3ccc(NC(=O)c4cccc(C(F)(F)F)c4)cc3)c(C)nc2cc1OC,52.9,23.8%,47.5,33.3,54,62.9,8.94% (active),60,44.9,16.1%,38.3%,31.3%,68.4,58.8,19.5,9.54% (active),2.78% (active),29.3%,45.8%,71.4
